PubChem BioAssay AID1159580 (chemical genetic matrix, 2015)
Out of some 5,500 compounds screened, about 2,000 (36%) were called active. Not shown: some 18% with an inconclusive outcome. Rule as the data show it: active = normalized growth mostly below about 0.91 (no sharp cut-off); inconclusive = no clear call, values can overlap the other calls; inactive = mostly above about 0.92. Some of the results follow.

Assay: chemical genetic growth profiling, strain panel (AID 1159580);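 also: tested at 20 µM; growth read once vehicle control cultures reached saturation at 30 °C; 1 = growth at the plate median or of vehicle wells; lower values mean less growth of the strain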
Conditions: S. cerevisiae deletion strains, growth OD

Measured: normalized growth

CC1(C)S[C@@H]2[C@H](NC(=O)[C@H](C(=O)O)c3cccs3)C(=O)N2[C@H]1C(=O)O
inactive: locus YAL021C, strain ccr4, active compounds read low 0.996 | locus YAL026C, strain drs2, active compounds read low 1.02 | locus YAL030W, strain snc1, active compounds read low 1.01 | locus YBL061C, strain skt5, active compounds read low 1.01 | locus YBR009C, strain hhf1, active compounds read low 1.03 | locus YBR023C, strain chs3, active compounds read low 1.01 | locus YBR171W, strain sec66, active compounds read low 1.03 | locus YBR231C, strain swc5, active compounds read low 1.02 | locus YBR279W, strain paf1, active compounds read low 1.01 | locus YCL011C, strain gbp2, active compounds read low 1.01 | locus YCL016C, strain dcc1, active compounds read low 0.998 | locus YCL061C, strain MRC1, active compounds read low 1.01 | locus YCL069W, strain vba3, active compounds read low 0.999 | locus YCR088W, strain abp1, active compounds read low 0.996 | locus YDL005C, strain med2, active compounds read low 1.01 | locus YDL040C, strain nat1, active compounds read low 0.999 | locus YDR001C, strain nth1, active compounds read low 1 | locus YDR069C, strain doa4, active compounds read low 1.04 | locus YDR137W, strain rgp1, active compounds read low 1.02 | locus YDR159W, strain sac3, active compounds read low 1.01 | locus YDR195W, strain ref2 1.02 | locus YDR297W, strain sur2, active compounds read low 1.01 | locus YDR334W, strain swr1, active compounds read low 1 | locus YDR335W, strain msn5, active compounds read low 1.01 | locus YDR392W, strain spt3, active compounds read low 1.01 | locus YEL003W, strain gim4, active compounds read low 1.01 | locus YEL037C, strain rad23, active compounds read low 0.973 | locus YEL061C, strain CIN8 (second series), active compounds read low 0.991 | locus YER015W, strain faa2, active compounds read low 1.01 | locus YER016W, strain bim1, active compounds read low 1 | locus YER111C, strain swi4, active compounds read low 1.01 | locus YER155C, strain BEM2 (second series), active compounds read low 1.04 | locus YFR010W, strain ubp6, active compounds read low 1 | locus YGL167C, strain pmr1, active compounds read low 1.01 | locus YGL173C, strain kem1, active compounds read low 1.01 | locus YGL227W, strain vid30, active compounds read low 1 | locus YGL240W, strain doc1, active compounds read low 1.04 | locus YGL253W, strain hxk2, active compounds read low 0.998 | locus YHR013C, strain ard1, active compounds read low 1.03 | locus YHR027C, strain rpn1, active compounds read low 1 | locus YHR030C, strain SLT2, active compounds read low 1.01 | locus YHR079C, strain IRE1, active compounds read low 1.02 | locus YHR142W, strain chs7, active compounds read low 0.957 | locus YJL092W, strain hpr5, active compounds read low 1 | locus YJL095W, strain BCK1 (second series), active compounds read low 1 | locus YJL095W, strain BCK1, active compounds read low 0.974 | locus YJL115W, strain asf1, active compounds read low 1 | locus YJL129C, strain trk1, active compounds read low 1.01 | locus YJL154C, strain vps35, active compounds read low 0.999 | locus YJL164C, strain tpk1, active compounds read low 0.999 | locus YJL166W, strain qcr8, active compounds read low 1.01 | locus YJL187C, strain SWE1, active compounds read low 1.02 | locus YJR066W, strain TOR1, active compounds read low 0.952 | locus YKL160W, strain elf1, active compounds read low 1.01 | locus YKR026C, strain gcn3, active compounds read low 0.991 | locus YKR091W, strain srl3, active compounds read low 1.01 | locus YLL001W, strain dnm1, active compounds read low 0.999 | locus YLL026W, active compounds read low 1.01 | locus YLL041C, strain sdh2, active compounds read low 1.01 | locus YLR027C, strain aat2, active compounds read low 1.01 | locus YLR113W, strain HOG1, active compounds read low 0.971 | locus YLR221C, strain rsa3, active compounds read low 0.989 | locus YLR258W, strain gsy2, active compounds read low 1.02 | locus YLR262C, strain YPT6 (second series), active compounds read low 0.996 | locus YLR320W, strain mms22, active compounds read low 1.01 | locus YLR342W, strain FKS1, active compounds read low 1.01 | locus YLR357W, strain rsc2, active compounds read low 1.07 | locus YLR370C, strain arc18, active compounds read low 1.01 | locus YLR384C, strain iki3, active compounds read low 0.994 | locus YML120C, strain ndi1, active compounds read low 1.01 | locus YMR058W, strain fet3, active compounds read low 1.02 | locus YMR125W, strain sto1, active compounds read low 1.03 | locus YMR129W, active compounds read low 1 | locus YMR205C, strain PFK2, active compounds read low 1.03 | locus YMR231W, strain pep5, active compounds read low 1.01 | locus YNL071W, strain lat1, active compounds read low 1.01 | locus YNL183C, strain NPR1, active compounds read low 0.96 | locus YNL209W, strain ssb2, active compounds read low 1.01 | locus YNL248C, strain rpa49, active compounds read low 0.991 | locus YNL322C, strain KRE1 (second series), active compounds read low 1.01 | locus YNR049C, strain mso1, active compounds read low 0.994 | locus YOR001W, strain rrp6, active compounds read low 1 | locus YOR070C, strain gyp1, active compounds read low 0.999 | locus YOR080W, strain dia2, active compounds read low 1.02 | locus YOR083W, strain WHI5, active compounds read low 1 | locus YOR106W, strain vam3, active compounds read low 1 | locus YOR231W, strain MKK1, active compounds read low 1.02 | locus YOR265W, strain rbl2, active compounds read low 0.998 | locus YOR270C, strain vph1, active compounds read low 1 | locus YOR290C, strain snf2, active compounds read low 1.01 | locus YPL051W, strain arl3, active compounds read low 1 | locus YPL078C, strain atp4, active compounds read low 0.989 | locus YPL106C, strain sse1, active compounds read low 1.03 | locus YPL240C, strain hsp82, active compounds read low 0.986 | locus YPL256C, strain CLN2, active compounds read low 1.03
